# SARS PLpro yeast: inhibitors of SARS-CoV papain-like protease in yeast | 330,000 compounds, 0.19% hits | S. cerevisiae expressing SARS-CoV PLpro, growth rescue | Potency, µM (series often up to 32.9 µM), usual class: activators; further: nearly all actives have a fitted effect of over 55% in size
# Shiga inhibitor: Shiga toxin inhibition | inhibition, % at 38.7 µM | Vero cells, Shiga toxin protein synthesis inhibition reporter | 290,000 compounds, 9.2% hits; in the data active means inhibition mostly above about 28%, no sharp cut-off; inactive means mostly below about 43%
# Pf growth 96h: inhibits malaria parasite growth, 96 h; 320,000 compounds, 6.9% hits; Potency, µM (doses to about 28.7 µM), most hits filed as inhibitors; AID 504834; P. falciparum luciferase reporter growth, 96 h; active means well fitted inhibition curve with a large enough effect; inconclusive means small, poorly fitted or top-dose-only effect, or another doubt; inactive means no such curve, though single readings can be large or run the other way
#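 Erythrocytes infected with luciferase-expressing P. falciparum were dispensed at 2% hematocrit and 0.05% parasitemia (final), then incubated with compounds 96 hours at 37 C in 5% CO2. Luminescence after detection reagent addition reported growth.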
# NS1 function inh: blocks influenza NS1 protein function; Potency, µM (series often up to 46.1 µM); 270,000 compounds, 0.4% hits; further: actives are rising curves; nearly all actives have a fitted effect of over 50% in size
#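 S. cerevisiae expressing influenza A NS1, grown in glucose, washed, then diluted 1:100 into pH 6.0 -URA galactose medium with 23 nl compound. Growth recovery read as OD600; NS1-free strain serves as control.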
# CHX counter: counter-screen for Shiga toxin inhibitors: cycloheximide protein synthesis inhibition. cell reporter, cycloheximide protein synthesis inhibition counterscreen. max response, %. 300,000 compounds, 12% hits. AID 2314; in the data active means max response mostly above about 13%, no sharp cut-off; inactive means mostly below about 14%; further: read at 38.3 µM for the half of the compounds with a filed dose
# Pf growth 48h: P. falciparum growth inhibition at 48 hours (one generation). P. falciparum luciferase growth in erythrocytes, 48 h. Potency, µM (top dose mostly 28.7 µM), hits mostly inhibitors. 310,000 compounds, 5.9% hits. AID 504832; active means well fitted inhibition curve with a large enough effect; inconclusive means small, poorly fitted or top-dose-only effect, or another doubt; inactive means no such curve, though single readings can be large or run the other way
#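 Luciferase-expressing parasites in RBCs, 2% Hct / 0.1% parasitemia final; RPMI 1640 + 0.5% Albumax; 37 C, 5% CO2, one generation; luminescence read-out, lower signal = inhibition.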
# Numbers stand for hits; - = inactive; ? = inconclusive; . = not tested or not shown; + = active, no number; [ ] = another dose, or the depositor's remark. Rows were chosen to be rich in hits. Some 21% of all compounds tested hit in one or more screens of this group. Unless noted, the call rests on the fitted dose curve.
SMILES,SARS PLpro yeast,Shiga inhibitor,Pf growth 96h,NS1 function inh,CHX counter,Pf growth 48h
CN1CCN(Cc2nc3c(c(=O)n(C)c(=O)n3C)n2Cc2ccccc2Cl)CC1,.,.,.,-,.,.
S=C(NCCc1ccc(Cl)cc1)NC1CCCC1,-,71,?,-,44,-
CN1C(=O)C2(c3ccccc31)N(C)CC(c1ccccn1)C21SC(=S)N(Cc2ccco2)C1=O (stereo not drawn),-,-,?,-,31.8,9.28µM
Cc1cc(C(=O)NCC(C)(C)N2CCOCC2)c(C)o1,-,.,-,.,.,-
C=CCOC(=O)C1=C[C@H](C2CC2)[C@@H](CCCO)[C@H](OCC)O1,-,-,?,-,-,-
COc1ccc(C2c3[nH]c4ccccc4c3CCN2Cc2cccn2-c2ncccn2)cc1C (stereo not drawn),-,-,-,-,-,?
COc1cc2nc(N(C)C)nc(N)c2cc1OC,-,-,-,-,-,?
CSCCC(NC(=O)c1ccccc1)C(=O)N1CCN(C(C)=O)CC1 (stereo not drawn),-,.,?,.,.,?
CC(=O)N1CCOc2ccc(S(=O)(=O)N3CCC(C(=O)Nc4ccc(F)cc4)CC3)cc21,?,-,14.7µM,-,-,?
CCOC(=O)c1cc2c(ccn2C)n1Cc1ccc(C#N)cc1,-,-,4.15µM,-,-,-
O=C(CSc1nnc(Cc2ccccc2)o1)Nc1ccccc1,-,-,-,-,-,-
O=c1c2cc(Br)ccc2[nH]c(=S)n1Cc1ccccn1,-,-,?,-,24,-
Cc1ccc(OCC(=O)N/N=C/C=C/c2ccco2)cc1C,-,-,-,-,-,-
Cc1ccc(-c2cc(-c3ccc(F)cc3)n[nH]2)c(O)c1,-,101.1,?,-,50.7,-
C/C(=N/NC(=O)c1cccs1)c1ccc(N2CCOCC2)cc1,-,70,-,-,51,-
O=C(N/N=C/C(Br)=C/c1ccccc1)c1ccccc1[N+](=O)[O-],-,-,-,-,8.7,?
CCN1CCN(c2ccc(NC(=O)c3ccc([N+](=O)[O-])o3)cc2Cl)CC1,-,-,?,.,23,?
O=C(CCn1cccn1)Nc1ccc(-c2ccno2)cc1,-,34,-,-,33,-
CC(C)(C)Sc1ccc2nc3c(n2c1)CCCC3,?,-,?,-,14.9,11.7µM
COc1cc(-c2nc(-c3ccccc3)c(-c3cccs3)[nH]2)cc(OC)c1O,-,-,1.85µM,-,-,.
O=C(/C=C/c1ccco1)N1CCN(S(=O)(=O)c2ccccc2)CC1,-,.,.,.,.,.
O=C(CSc1cnc2ccccc2n1)NC1CCCC1,-,-,-,-,-,.
Cc1c(C(=O)Nc2ccc(OCc3ccccc3)cc2)cccc1[N+](=O)[O-],-,-,-,-,-,-
Cc1ccc(OCc2cn3cccnc3n2)cc1,-,103.9,-,?,54.7,-
O=C(NC(=S)Nc1cccc2[nH]ncc12)c1ccccc1,-,58,-,.,36,-
SMILES,SARS PLpro yeast,Shiga inhibitor,Pf growth 96h,NS1 function inh,CHX counter,Pf growth 48h
C=CCNC(=O)COc1ccc(Oc2ccccc2)cc1,-,64.2,-,.,51.7,-
O=C(Nc1cc(C(F)(F)F)ccc1N1CCOCC1)c1cccs1,-,-,?,-,-,.
COc1ccc(/C=N/Nc2cc(C)nc3c(C)cccc23)cc1,-,-,-,-,-,?
O=C(C1CC12CCCC2)N1CCC(CO)(Cc2ccccc2Cl)CC1 (stereo not drawn),-,-,-,-,-,-
Cc1ccc(S(=O)(=O)N2C[C@@H]3[C@H]4CC[C@H](C4)[C@@H]3[C@@H](C)[C@H]2c2ccn(Cc3ccccc3)c2)cc1,-,.,.,.,.,.
O=C(NCCN1CCOCC1)c1cc(-c2ccc(F)cc2)on1,-,-,0.294µM,-,-,-
COc1ccc(-c2nnc(NC(=O)Cc3ccccc3)s2)c(OC)c1,-,-,-,-,-,-
Cc1ccc2[nH]c3c(c2c1)CCCC3NC(=O)CCl (stereo not drawn),-,.,13µM,-,-,2.3µM
O=C1CCCC/C1=C/Nc1cccc(C(F)(F)F)c1,-,50.4,?,-,47.9,-
Cc1c(C(c2ccc(O)cc2)c2c(O)c3ccccc3oc2=O)c(=O)n(-c2ccccc2)n1C (stereo not drawn),-,-,-,?,-,-
COc1ccc(-n2cc(CNCc3cnc4ccccn34)c(-c3cccc(F)c3)n2)cc1,-,-,-,-,-,?
Cc1c(Cl)cccc1Nc1ncccc1C(=O)O,-,-,-,-,-,-
C/C(Cn1nnc([N+](=O)[O-])n1)=N\NC(=O)c1ccc(O)cc1O,?,72.1,?,?,69.0,-
CN(C)S(=O)(=O)c1cccc(NC(=O)c2cncc(Br)c2)c1,-,-,-,-,-,-
COc1ccc(C(=O)/C=C/C(=O)N(Cc2ccc(F)cc2)C(C(=O)NC2CCCCC2)c2ccncc2)c(O)c1 (stereo not drawn),-,-,-,-,-,5.22µM
CN1CCN(CCC(=O)N/N=C/c2ccccc2F)CC1,-,-,-,-,-,-
CN1C(=O)[C@@H](NC(=O)c2cc3ccccc3[nH]2)N=C(c2ccccc2)c2ccccc21,.,-,15µM,.,-,15µM
Cc1ccc(NC(=S)N(N)CCO)cc1,-,43,-,.,-,-
CC1Cc2ccccc2N1C(=O)CSc1nnc2n1C(C)(C)Cc1ccccc1-2 (stereo not drawn),-,-,2.62µM,-,-,?
Cc1nc(C)c(-c2ccc(SCC(=O)Nc3cccc(Cl)c3C)nn2)s1,-,-,-,-,-,-
Cc1cc(Cl)c(S(=O)(=O)Nc2cc(S(=O)(=O)N3CCOCC3)ccc2F)cc1OCC(N)=O,-,-,?,-,-,-
O=C(N/N=C/C1C(c2ccccc2)C1(Cl)Cl)c1cccc(Br)c1 (stereo not drawn),-,-,-,-,23,-
Cc1ccc(-n2nc(C)c3c2OC(N)=C(C#N)C3c2cccs2)cc1 (stereo not drawn),-,-,-,-,17,-
COc1ccc(C(=O)O/N=C(\N)c2ccc(Br)cc2)cc1,-,82,-,-,62,?
CCC(C)CCN1C(N(C)C)=NC[C@@H]1C (stereo partly drawn),-,.,-,.,.,-
SMILES,SARS PLpro yeast,Shiga inhibitor,Pf growth 96h,NS1 function inh,CHX counter,Pf growth 48h
COc1ccc(CCN(C)C(=O)CN2C(=O)NC3(CCCc4ccccc43)C2=O)cc1OC (stereo not drawn),-,.,?,.,.,-
N#Cc1c(/N=C/c2ccc(O)cc2O)sc2c1C1CCN2CC1,-,-,-,-,9.9,-
COC(=O)c1ccccc1NC(=O)c1sc(Cl)nc1C,-,80,-,-,15,-
COc1ccc(S(=O)(=O)N2CCOC2CNC(=O)C(=O)NCCCN2CCOCC2)cc1C (stereo not drawn),-,-,-,-,-,-
CC(C)c1ccc(NC(=O)c2cc(S(=O)(=O)NCC3COc4ccccc4O3)ccc2F)cc1 (stereo not drawn),-,-,2.9µM,-,-,?
COc1ccc(OC)c(C(=O)COC(=O)c2cccnc2Cl)c1,-,-,-,.,-,-
CC1(C)Oc2ccc3ccc(=O)oc3c2[C@@H](O)[C@@H]1O,-,.,-,.,.,?

# Source: PubChem
